This is an account of results in PubChem BioAssay.

The source made the active and inactive calls.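 How the source made its calls, unless noted: active means compound raises GLP1 secretion from the human gut endocrine cells, with no numeric limit stated; inactive means the rest.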

A short description of test [1]: Wnt pathway potentiators raising nuclear beta-catenin – imaging, WNT3A-conditioned medium, mouse C2C12, NPC library, primary screen (AID 1117326; in the data active means nuclear beta-catenin stimulation mostly above about 4.2%, no sharp cut-off; inactive means mostly below about 10%; further: reference of the scale not given here). As to conditions: stronger effect = higher value.
Test [2] can be described thus: stimulators of insulin release from INS-1E, primary screen, cell-based, 5 mM glucose, NPC library (AID 1117329;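 active means compound raises insulin release from rat beta cells at 5 mM glucose, no numeric limit stated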; further: reference of the scale not given here). As to conditions: rat INS-1E insulin secretion, at 10 µM, stronger effect = higher value.
Test [3] can be described thus: growth inhibition of GSK3B-pretreated HCT116 cells – cell-based, CellTiter-Glo, 0.2 to 20 µM (AID 1117336;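 active means compounds lowering colon cancer cell viability after pretreatment blocking the GSK3B kinase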). As to conditions: HCT116 viability after GSK3B inhibitor, at 20 µM, stronger effect = higher value.
Test [4] can be described thus: inhibition of endothelial tube formation, primary screen, imaging, VEGF stimulated, CD31 staining, tube area, NPC library (AID 1117340;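 active means compound that reduces growth-factor-driven endothelial tube area in a mixed cell culture, no cutoff stated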). As to conditions: VEGF-stimulated ADSC/ECFC co-culture, at 10 µM, stronger effect = higher value.
Test [5] in a line: GLP1 release stimulators, primary, NCI-H716, NPC library (AID 1117341). Further: reference of the scale not given here. The conditions noted are these: NCI-H716 cells, at 10 µM, stronger effect = higher value.
Test [6] can be described thus: HCT116 colon cancer cell growth inhibition, primary screen, CellTiter-Glo luminescence, NPC library (AID 1117342;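 active means compounds that lower survival of HCT116 colon cancer cells in the luminescence readout, no numeric limit stated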). The conditions noted are these: at 20 µM (top of the series).
Test [7] in a line: reduced SW480 viability measured with CellTiter-Glo, NPC library, primary (AID 1117343;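 active means compounds that lower viability of the colon cancer cells in the luminescence readout, with no numeric limit stated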). As to conditions: CellTiter-Glo luminescence; at 20 µM (top of the series).
A short description of test [8]: NPC library primary testing for decreased DLD-1 cell viability via CellTiter-Glo (AID 1117346;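 active means compounds that lower survival of DLD-1 colon cancer cells in the luminescence readout, no cutoff given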). The conditions noted are these: DLD-1 viability, CellTiter-Glo luminescence; at 20 µM (top of the series).

As for `Nc1ncnc2c1ncn2Cc1c(F)cccc1Cl`, the nuclear beta-catenin stimulation was -0.7% (inactive) in test [1] (at 10 µM) and -2.1% in test [1] (stimulation, at 2 µM). For the same molecule, the insulin secretion stimulation in test [2] was 4.3% (inactive). In test [3], the viability decrease was -7.4% (inactive). In addition, the tube area decrease in test [4] was -5% (inactive). For the same molecule, the GLP1 secretion stimulation in test [5] is 1.9% (inactive). For the same molecule, in test [6], the inhibition of viability was 9.7% (inactive). The viability decrease (inhibition) was -2.4% (inactive) in test [7] and -2% (inactive) in test [8].
Regarding `CCCCCCCCCCCC(=O)OCC(O)CO` (centres undefined), the nuclear beta-catenin stimulation in test [1] (at 10 µM) is -1.2% (inactive); in test [1] (stimulation, at 2 µM) it was 2.9%. The insulin secretion stimulation in test [2] was -1.1% (inactive). Besides, the viability decrease in test [3] is -3.8% (inactive). The tube area decrease in test [4] was 14.2% (inactive). For the same molecule, in test [5], the GLP1 secretion stimulation was -3.3% (inactive). Besides, the inhibition of viability in test [6] is -2.2% (inactive). For the same molecule, the viability decrease (inhibition) in test [7] is 44.7% (inactive); in test [8] it was 44.9% (inactive).
For `Cc1c(C(C)C)c(=O)n(-c2ccccc2)n1C`, the nuclear beta-catenin stimulation was -0.3% (inactive) in test [1] (at 10 µM) and -0.2% in test [1] (stimulation, at 2 µM). In addition, the insulin secretion stimulation in test [2] is -0.6% (inactive). Moreover, the viability decrease in test [3] was -2.5% (inactive). Further, the tube area decrease in test [4] is -2.7% (inactive). The GLP1 secretion stimulation in test [5] is 0.4% (inactive). Moreover, the inhibition of viability in test [6] was -15.5% (inactive). Besides, the figures for the viability decrease (inhibition) in test [7] and in test [8] were 36.6% (inactive) and 8.15% (inactive), respectively.
As to `Cc1ccccc1N=Nc1ccc(N=Nc2c(O)ccc3ccccc23)c(C)c1`, the nuclear beta-catenin stimulation was 4.6% (inactive) in test [1] (at 10 µM) and 5.4% in test [1] (stimulation, at 2 µM). Besides, the insulin secretion stimulation in test [2] was 1.7% (inactive). Moreover, the viability decrease in test [3] was 2.6% (inactive). Also, the tube area decrease in test [4] was 38.9% (inactive). For the same molecule, the GLP1 secretion stimulation in test [5] was -8.5% (inactive). Moreover, the inhibition of viability in test [6] is 6.3% (inactive). Moreover, the viability decrease (inhibition) in test [7] is 17.9% (inactive); in test [8] it was 15.4% (inactive).
As for `C=CC[N+]1([C@H]2C[C@H]3[C@@H]4CC[C@H]5C[C@H](OC(C)=O)[C@@H](N6CCCCC6)C[C@]5(C)[C@H]4CC[C@]3(C)[C@H]2OC(=O)CC)CCCCC1`, the nuclear beta-catenin stimulation in test [1] (at 10 µM) was -0.1% (inactive); in test [1] (stimulation, at 2 µM), -2.6%. For the same molecule, the insulin secretion stimulation in test [2] is 1.45% (inactive). In addition, the viability decrease in test [3] was 27.6% (inactive). In test [4], the tube area decrease was -8.7% (inactive). In test [5], the GLP1 secretion stimulation was 8.2% (inactive). For the same molecule, in test [6], the inhibition of viability is 32.5% (inactive). For the same molecule, the viability decrease (inhibition) in test [7] was 23.4% (inactive); in test [8] it was -2.8% (inactive).
On to `CC(C)(C)c1ccc(C(=O)CCCCl)cc1`, for which the nuclear beta-catenin stimulation in test [1] (at 10 µM) is -0.1% (inactive); in test [1] (stimulation, at 2 µM) it was 0.6%. Further, in test [2], the insulin secretion stimulation was 3.7% (inactive). Further, the viability decrease in test [3] was -2.4% (inactive). In addition, the tube area decrease in test [4] was 20.9% (inactive). In addition, the GLP1 secretion stimulation in test [5] is -3.6% (inactive). In test [6], the inhibition of viability is 10.3% (inactive). The viability decrease (inhibition) in test [7] is -21.3% (inactive); in test [8], 0.9% (inactive).
`CCN(CC)CCOC(=O)C1(c2ccccc2)CCCC1`: the nuclear beta-catenin stimulation in test [1] (at 10 µM) is -1.2% (inactive); in test [1] (stimulation, at 2 µM), -0.5%. Also, the insulin secretion stimulation in test [2] is 9.3% (inactive). The viability decrease in test [3] was -14.1% (inactive). Also, in test [4], the tube area decrease was 22.6% (inactive). In addition, the GLP1 secretion stimulation in test [5] is -2.7% (inactive). The inhibition of viability in test [6] is 4% (inactive). Besides, the viability decrease (inhibition) in test [7] is -1.9% (inactive); in test [8], -2.6% (inactive).
Take `CCC(Cc1c(I)cc(I)c(O)c1I)C(=O)O` (centres undefined): the nuclear beta-catenin stimulation in test [1] (at 10 µM) was 0.6% (inactive); in test [1] (stimulation, at 2 µM), 0.3%. In test [2], the insulin secretion stimulation is -0.2% (inactive). Further, the viability decrease in test [3] is 7.1% (inactive). Also, in test [4], the tube area decrease was -23.3% (inactive). In test [5], the GLP1 secretion stimulation is -3.4% (inactive). For the same molecule, the inhibition of viability in test [6] was -22.9% (inactive). Further, the viability decrease (inhibition) in test [7] was 11.5% (inactive); in test [8], 1.1% (inactive).
For `Cc1cccc(N(C)C(=S)Oc2ccc3c(c2)C2CCC3C2)c1` (centres undefined), the nuclear beta-catenin stimulation is 0.3% (inactive) in test [1] (at 10 µM) and 0.6% in test [1] (stimulation, at 2 µM). In addition, the insulin secretion stimulation in test [2] was 1% (inactive). In test [3], the viability decrease is -64.8% (inactive). Besides, the tube area decrease in test [4] is 15.8% (inactive). The GLP1 secretion stimulation in test [5] is -4.7% (inactive). Moreover, the inhibition of viability in test [6] was 50.2% (active). Besides, the values for the viability decrease (inhibition) in test [7] and in test [8] were 80% (active) and 56.8% (active), respectively.
Consider `Cn1c(O)c(N=NC(N)=S)c2ccccc21`, for which the nuclear beta-catenin stimulation in test [1] (at 10 µM) was 2.5% (inactive); in test [1] (stimulation, at 2 µM), 3.1%. Further, the insulin secretion stimulation in test [2] is 2% (inactive). The viability decrease in test [3] is 13.8% (inactive). Moreover, in test [4], the tube area decrease was 28.1% (inactive). Also, the GLP1 secretion stimulation in test [5] was -3.5% (inactive). Besides, the inhibition of viability in test [6] is 39.9% (inactive). For the same molecule, the viability decrease (inhibition) in test [7] is 30.4% (inactive); in test [8], 12.2% (inactive).
On to `NS(=O)(=O)c1ccc(N2CCCCS2(=O)=O)cc1`, for which the nuclear beta-catenin stimulation in test [1] (at 10 µM) was 0.5% (inactive); in test [1] (stimulation, at 2 µM), -0.6%. Besides, in test [2], the insulin secretion stimulation was -0.3% (inactive). Moreover, in test [3], the viability decrease is -15.7% (inactive). Besides, in test [4], the tube area decrease was 5.1% (inactive). Moreover, the GLP1 secretion stimulation in test [5] was -1.7% (inactive). Moreover, the inhibition of viability in test [6] was -8.93% (inactive). The viability decrease (inhibition) in test [7] is 29% (inactive); in test [8], -6.9% (inactive).
In the case of `O=C(O)Cc1csc(-c2ccc(Cl)cc2)n1`, the nuclear beta-catenin stimulation was -0.7% (inactive) in test [1] (at 10 µM) and -0.2% in test [1] (stimulation, at 2 µM). In addition, the insulin secretion stimulation in test [2] is 0.4% (inactive). Moreover, the viability decrease in test [3] was -4.4% (inactive). The tube area decrease in test [4] was 0.8% (inactive). Besides, in test [5], the GLP1 secretion stimulation is -2.9% (inactive). For the same molecule, the inhibition of viability in test [6] is -9.9% (inactive). Further, the viability decrease (inhibition) in test [7] is -3.2% (inactive); in test [8], -11% (inactive).
Turning to `Cc1cc(OCCOCC[N+](C)(C)Cc2ccccc2)ccc1C(C)(C)CC(C)(C)C`, the nuclear beta-catenin stimulation in test [1] (at 10 µM) is 3% (inactive); in test [1] (stimulation, at 2 µM), 6.8%. In test [2], the insulin secretion stimulation was 0.6% (inactive). The viability decrease in test [3] is 101% (active). Besides, the tube area decrease in test [4] is 107% (active). In addition, in test [5], the GLP1 secretion stimulation is 98.1% (active). Also, the inhibition of viability in test [6] was 102% (active). Also, the viability decrease (inhibition) in test [7] is 141% (active); in test [8], 103% (active).
As for `CCCCCC=CCC=CCCCCCCCC(=O)OCC`, the nuclear beta-catenin stimulation is 1.6% (inactive) in test [1] (at 10 µM) and -0.5% in test [1] (stimulation, at 2 µM). Further, the insulin secretion stimulation in test [2] is -1.8% (inactive). The viability decrease in test [3] is -40% (inactive). In addition, the tube area decrease in test [4] is 7.8% (inactive). The GLP1 secretion stimulation in test [5] was 8.5% (inactive). The inhibition of viability in test [6] was 17.5% (inactive). In addition, the viability decrease (inhibition) in test [7] is 30.9% (inactive); in test [8] it was 54.5% (active).
In the case of `COc1cc2[nH]c(=O)[nH]c(=O)c2cc1OC`, the nuclear beta-catenin stimulation is 0.1% (inactive) in test [1] (at 10 µM) and 1.1% in test [1] (stimulation, at 2 µM). For the same molecule, in test [2], the insulin secretion stimulation was -1.8% (inactive). In addition, the viability decrease in test [3] is 6.35% (inactive). Moreover, the tube area decrease in test [4] is -8.3% (inactive). Further, the GLP1 secretion stimulation in test [5] is 3.1% (inactive). Besides, the inhibition of viability in test [6] was -1.4% (inactive). The figures for the viability decrease (inhibition) in test [7] and in test [8] were 47.6% (inactive) and 0.05% (inactive), respectively.
Take `Cc1cc(O)c(C(C)C)cc1Cl`: the nuclear beta-catenin stimulation in test [1] (at 10 µM) is -0.5% (inactive); in test [1] (stimulation, at 2 µM), 1.2%. In test [2], the insulin secretion stimulation is -0.9% (inactive). Further, the viability decrease in test [3] was 36.1% (inactive). Besides, in test [4], the tube area decrease is -10.5% (inactive). The GLP1 secretion stimulation in test [5] was 29.3% (active). In test [6], the inhibition of viability is -9.5% (inactive). Moreover, the viability decrease (inhibition) in test [7] is 22% (inactive); in test [8], 19.5% (inactive).
